{"source": "PubChem BioAssay AID2284339", "about": "(EPA ToxCast)", "note": "Several values for one entry are separate records, joined by “and”; a condition that tells them apart may be missing. Equal entries are not always repeated. Activity calls are given as the source filed them. How the source made its calls: active means hit-call score of the fitted dose curve at least 0.9, where 1 is the maximum; inactive means score below 0.9."}
{"test_system": "NCBI gene 100038242", "assay": "CCTE_GLTED_xDIO3: CCTE's Xenopus Iodothyronine Deiodinase Type 3 (xDIO3) Inhibition Assay, Great Lakes Toxicology and Ecology Division (GLTED) Lab", "experimental": "CCTE_GLTED_xDIO3 is a cell-free, single-readout assay designed to test the inhibitory activity of chemicals toward Xenopus (frog) iodothyronine Deiodinase Type 3 (DIO3) enzyme. Enzyme is incubated in presence of test chemical for 3 hours during which uninhibited enzyme liberates free iodide from substrate. Free iodide is measured in a second step using the Sandell-Kolthoff method.CCTE_GLTED_xDIO3 is the assay component measured from the CCTE_GLTED_xDIO assay. It is designed to make measurements of enzyme activity, a form of enzyme reporter, as detected with absorbance signals by spectrophotometry.Data from the assay component CCTE_GLTED_xDIO3 was analyzed at the assay endpoint CCTE_GLTED_xDIO3 in the positive analysis fitting direction relative to DMSO as the negative control and baseline of activity. Using a type of enzyme reporter, loss-of-signal activity can be used to understand deiodinase Type 3 activity. To generalize the intended target to other relatable targets, this assay endpoint is annotated to the 'deiodinase' intended target family, where the subfamily is 'deiodinase Type 3'.\n[…]"}
{"smiles": "COC(=O)C(F)(F)C(F)(F)OC(F)(C(F)(F)F)C(F)(F)OC(F)=C(F)F", "note": "(stereo not given)", "AC50": "7.65 µM (active)"}
{"smiles": "O=S(=O)(O)C(F)(F)C(F)(F)C(F)(F)C(F)(F)C(F)(F)C(F)(F)C(F)(F)C(F)(F)F", "AC50": "142 µM (active) and 160 µM (active)"}
{"smiles": "C=CC(=O)OCC(F)(F)C(F)F", "AC50": "19.8 µM (active)"}
{"smiles": "O=C(O)C(F)(F)C(F)(F)C(F)(F)C(F)(F)C(F)(F)C(F)(F)C(F)(F)C(F)(F)C(F)(F)F", "AC50": "147 µM (active)"}
{"smiles": "O=C(O)C(F)(F)C(F)(F)C(F)(F)C(F)(F)C(F)(F)C(F)(F)C(F)(F)C(F)(F)C(F)(F)C(F)(F)F", "AC50": "27.7 µM (active)"}
